Source: PubChem BioAssay AID1159580 (chemical genetic matrix, 2015)
The whole screen tested about 5,500 compounds, of which about 2,000 (36%) were called active. Inconclusive results (about 18%) are left out. Cut-off read from the data, not from the text of the source: active = normalized growth mostly below about 0.91 (no sharp cut-off); inconclusive = no clear call, values can overlap the other calls; inactive = mostly above about 0.92. Some of the results follow.

Test: chemical genetic growth profiling, strain panel (AID 1159580);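 note: tested at 20 µM; growth read once vehicle control cultures reached saturation at 30 °C; 1 = growth at the plate median or of vehicle wells; lower values mean less growth of the strain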
Conditions: S. cerevisiae deletion strains, growth OD

Measured: normalized growth

NCCC(=O)NCCc1cnc[nH]1
inactive: locus YAL013W, strain DEP1, stronger effect = lower value 1 | locus YAL040C, strain CLN3, stronger effect = lower value 0.98 | locus YCL061C, strain MRC1 (second series), stronger effect = lower value 0.997 | locus YER002W, strain NOP16, stronger effect = lower value 0.993 | locus YGR078C, strain PAC10, stronger effect = lower value 1.01 | locus YMR263W, strain SAP30, stronger effect = lower value 1 | locus YNL128W, strain TEP1, stronger effect = lower value 1.01 | locus YNL175C, strain NOP13, stronger effect = lower value 0.966 | locus YNL197C, strain WHI3, stronger effect = lower value 0.984 | locus YNL224C, strain SQS1, stronger effect = lower value 0.998 | locus YOR083W, strain WHI5 (second series), stronger effect = lower value 1 | locus YPL241C, strain CIN2, stronger effect = lower value 1.01
